Measured values published in PubChem BioAssay AID1006 (Sanford-Burnham Center for Chemical Genomics, 2008).
Among all 200,000 compounds or so, about 3,000 (1.5%) were called active. Only a selection was taken, and actives are over-represented in it overall. A number with no mark means an inactive call.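 Rule for the calls: active = inhibition above about 50% when tested at 10 µM (limit read from the data); inactive = the rest.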

Each compound was assayed against Luciferin 4-monooxygenase (Photinus pyralis) (UniProt P08659) (assay: inhibition of purified FLuc reporter enzyme – biochemical, luminescence, ATPLite, artefact control for luciferase-based inhibitor screens, primary screen (AID 1006)). Details: ATPLite firefly luciferase biochemical luminescence, 10 min; at 10 µM; stronger effect = higher value.
Sequence of Luciferin 4-monooxygenase (Photinus pyralis) (P08659 whole entry, looked up): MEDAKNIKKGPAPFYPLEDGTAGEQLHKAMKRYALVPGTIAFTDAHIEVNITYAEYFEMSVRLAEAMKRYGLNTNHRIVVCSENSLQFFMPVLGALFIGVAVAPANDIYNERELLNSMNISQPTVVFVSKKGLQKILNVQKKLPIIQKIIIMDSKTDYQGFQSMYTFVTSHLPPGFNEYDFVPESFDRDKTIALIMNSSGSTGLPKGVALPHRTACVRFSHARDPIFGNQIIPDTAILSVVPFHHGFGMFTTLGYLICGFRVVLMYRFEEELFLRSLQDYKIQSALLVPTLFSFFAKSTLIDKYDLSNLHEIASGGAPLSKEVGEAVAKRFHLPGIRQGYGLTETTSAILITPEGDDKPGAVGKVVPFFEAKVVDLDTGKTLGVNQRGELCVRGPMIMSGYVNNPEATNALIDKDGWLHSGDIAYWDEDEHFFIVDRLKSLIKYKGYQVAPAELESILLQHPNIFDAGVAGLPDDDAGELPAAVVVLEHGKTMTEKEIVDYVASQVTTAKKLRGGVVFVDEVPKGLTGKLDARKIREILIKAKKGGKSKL
CC(=O)c1sc(N/N=C\c2ccc(C)cc2)nc1C was tested, and the inhibition was -5.2%. With COc1cc(NC(=S)NNC(=O)CC(C)C)c(OC)cc1Cl the inhibition was -8.4%. For OCCNCCOc1ccc(Cl)c(Cl)c1, the inhibition was 0.7%. Compound C1=C(CCNc2ncnc3c2cnn3-c2ccccc2)CCCC1 has an inhibition of 10.5%. With CCN1C(=O)/C(=C2\SC(N3CCCCC3)=NC2=O)c2ccccc21 the inhibition was 50.9% (active). Cc1cc(Cl)ccc1NC(=S)N1CCC(C(N)=O)(N2CCCCC2)CC1 gave an inhibition of -2.1%. Cc1ccc2nc(-c3ccc(SCC(=O)Nc4cc(C)on4)nc3)[nH]c2c1 was tested, and the inhibition was 73.4% (active). Cc1cc(C)c2c(NC(=O)C3CC3)nn(C)c2n1 gave an inhibition of -5.8%. For COc1ccc(/C=C(/CC(=O)Nc2ccc(C)cc2)c2nc3ccccc3s2)cc1, the inhibition was -7.9%. CC(C)C(=O)Nc1cccc(C(=O)Nc2ccc3c(c2)OCO3)c1 was tested, and the inhibition was 33%. With Cc1ccc(-c2cc(C(=O)NCc3cn(C)nc3C)c3cc(Br)ccc3n2)cc1 the inhibition was 10.9%. With c1ccc(-c2noc(-c3cccs3)n2)nc1 the inhibition was 71.2% (active). With CC1CC(C)CN(S(=O)(=O)c2ccc(C(=O)NN3CCOCC3)cc2)C1 (stereo not given) the inhibition was 0.2%. In the case of CC(C)(C)NC(=O)COC(=O)c1cc(Cl)ccc1[N+](=O)[O-], the inhibition is reported as 1.8%. With Cc1ccc(CCCOC(=O)C[N+]2(C)CCCCC2)cc1 the inhibition was -3.7%. With COc1ccc(-c2noc(-c3ccc(C)cc3)n2)cc1 the inhibition was 44.5%. For O=C(COC(=O)c1n[nH]c2ccccc12)NCc1ccccc1, the inhibition was -1.4%. COc1ccc(Nc2nc(NCc3ccco3)nc(N/N=C/c3ccccc3Cl)n2)cc1 was tested, and the inhibition was -1.1%. Work on O=c1[nH]c(CN2CCOCC2)nc2cc(Cl)ccc12 yielded an inhibition of -3.5%. With COc1ccccc1CNC(=O)c1ccc(SC)cc1OC the inhibition was -4.7%. Compound C[C@@H]1NC(=O)c2cc([N+](=O)[O-])cc(F)c2NCCC[C@@H](C(N)=O)NC(=O)[C@H](CC(N)=O)NC1=O has an inhibition of -4.9%. Cc1noc(C)c1COc1ccc2ccc(=O)oc2c1 was tested, and the inhibition was -2.2%. Compound Cn1c(=O)c(Sc2ccc(Cl)cc2)c(O)c2ccccc21 has an inhibition of -5.7%. In the case of COc1cc(SC)ccc1C(=O)Nc1cc(C)ccn1, the inhibition is reported as 80.7% (active). Work on CCn1c(/C=N/NC(=O)c2ccc(OC)cc2)nc2ccccc21 yielded an inhibition of 8.7%. For O=C(Nc1nc2ccccc2s1)c1ccc2c(c1)OCO2, the inhibition was 83.9% (active). CCOc1ccc(Nc2nc(Cl)nc(N3CCN(c4ccc(OC)cc4)CC3)n2)cc1 gave an inhibition of -4.4%. COc1ccccc1OCc1nc2ccccc2s1 was tested, and the inhibition was 57.9% (active). For O=C1COc2ccc(C(=O)COC(=O)C3CC(O)CN3S(=O)(=O)c3ccc(Cl)cc3)cc2N1 (stereo not given), the inhibition was 29.8%. In the case of CCCCNC(=O)N1CCN(S(C)(=O)=O)CC1, the inhibition is reported as -1.2%. In the case of CCOc1ccc(C(CC(=O)O)NC(=O)C23CC4CC(CC(C4)C2)C3)cc1OC (stereo not given), the inhibition is reported as -3.9%. Compound Cc1cccc(C(=O)NNC(=O)c2cccc([N+](=O)[O-])c2)c1 has an inhibition of -0.8%. With COc1cc(SC)ccc1C(=O)Nc1nc(C)cs1 the inhibition was 97.7% (active). Work on COc1ccc(C(=O)NCC(=O)N/N=C/c2ccc([N+](=O)[O-])s2)cc1OC yielded an inhibition of 2.8%. CCOC(=O)C1(Cc2ccccc2C(F)(F)F)CCN(C(=O)c2cc(C)n(C)n2)CC1 was tested, and the inhibition was -9.5%. Work on CN(C)/C=C(/C(=O)c1ccccc1)S(=O)(=O)c1ccc(Cl)cc1 yielded an inhibition of -5.6%. O=C(O)Cc1sc(-c2ccccc2)nc1-c1cccs1 was tested, and the inhibition was 6.8%. Work on Cc1cccc2c(=O)n3c(nc12)CCCCC3 yielded an inhibition of -5.2%. COc1cccc(/C=C/C(=O)Nc2ccc3c(c2)OCCO3)c1 was tested, and the inhibition was 86.5% (active). CC1CN/C(=C\C(=O)c2ccc(Br)cc2)C(=O)N1 (stereo not given) was tested, and the inhibition was 52.4% (active). COc1ccc(-c2nc(SCC(=O)N3CCOCC3)n[nH]2)cc1 showed an inhibition of 9.9%. In the case of CCc1ccccc1NC(=O)CN(c1ccc(OC)cc1OC)S(=O)(=O)c1ccccc1[N+](=O)[O-], the inhibition is reported as -10.9%. For Cc1nn(C)cc1/C=N/NC(=O)c1sc2ccccc2c1Cl, the inhibition was 11.2%. For COc1ccc(/C=C2\CCc3ccccc3C2=O)c(OC)c1OC, the inhibition was 1.1%. With Cc1ccc(-c2cn3cc(C)ccc3n2)cc1 the inhibition was 95.9% (active). For COc1ccc(-n2ncc3c(N4CCCc5ccccc54)ncnc32)cc1, the inhibition was 54.9% (active). With O=C(CC1Nc2ccccc2NC1=O)Nc1ccccc1NC(=O)CC1Nc2ccccc2NC1=O (stereo not given) the inhibition was 7.9%. In the case of COc1ccc(-c2noc(-c3cccc(OC)c3OC)n2)cc1OC, the inhibition is reported as 48.7%. O=c1cc(CSc2ccc(Cl)cc2)nc(N2CCOCC2)[nH]1 was tested, and the inhibition was -3.7%. For CC(=O)Nc1ccc(NC(=O)CSc2nnc(COc3ccccc3C)n2CC2CCCO2)cc1 (stereo not given), the inhibition was -2.3%. Compound Cc1cc(C(=O)N/N=C\C(Br)=C\c2ccccc2)c(C)o1 has an inhibition of 22.6%. Compound O=C(Cc1cccs1)Nc1nnc(C2CC2)s1 has an inhibition of -1.8%. With O=C(Nc1ccc(Cl)cn1)c1ccc2c(c1)OCCO2 the inhibition was 82.7% (active). Work on O=C(Cc1ccc(F)cc1)N1CCN=C1SCc1cccc([N+](=O)[O-])c1 yielded an inhibition of -8.2%. O=C(NCCOc1ccccc1)c1ccccc1 gave an inhibition of 14.7%. In the case of O=C(Cn1c(N2CCN(C/C=C/c3ccccc3)CC2)nc2ccccc21)c1ccccc1, the inhibition is reported as -2.2%. COC(=O)C1=C(C)N(C)C(=O)NC1c1ccc([N+](=O)[O-])o1 (stereo not given) gave an inhibition of -8%. In the case of COc1ccc(C/C(N)=N/OC(=O)c2ccco2)cc1OC, the inhibition is reported as -2.2%. For CC(=O)Oc1ccc(C(=O)Nc2nccs2)cc1, the inhibition was 54.1% (active). Work on Cc1ccc(Oc2ccc3c(c2)C(=O)N(c2cccc4cccnc24)C3=O)cc1 yielded an inhibition of -5.2%. In the case of CCN(CC)C(=O)Oc1ccc(OC(=O)N(CC)CC)cc1, the inhibition is reported as 1.5%. Work on CCOC(=O)c1c(C)[nH]c2c1-c1ccccc1C(=O)C2=O yielded an inhibition of -5.3%. With CC1CCN(C(=S)c2ccc(-c3ccc(Cl)cc3Cl)o2)CC1 the inhibition was 3.9%. In the case of COc1cc(OC)cc(-c2nc(=S)n3ccsc3n2)c1, the inhibition is reported as -2.1%. In the case of Cc1ccc2cc3cc(C(=O)N4CCCCCC4)oc3nc2c1, the inhibition is reported as 69.5% (active). COc1ccccc1C(=O)Oc1ccc(N2C(=O)CCC2=O)cc1 gave an inhibition of -2.3%. With C=CCN(CC=C)C(=O)CN1C(=O)c2ccccc2C1=O the inhibition was -5%. For O=C(Nc1ccc2c(c1)OCCO2)c1ccc(Cl)c(S(=O)(=O)N2CCCCC2)c1, the inhibition was 0.9%. For CC(C)(C)Cc1nnc(NC(=O)c2cc(-c3ccccc3)nc3ccccc23)s1, the inhibition was -4.3%. In the case of Cc1ccc(C)c(N2C(=O)CS/C2=N\NC(=O)c2ccccc2Cl)c1, the inhibition is reported as -0.5%. CCOC(=O)CN1CCC(c2ccccc2)CC1 showed an inhibition of -0.7%. In the case of CCN(CC)c1ccc2oc(=O)c(C)nc2c1, the inhibition is reported as -3%. Compound O=C(Oc1cccc(NC2=NS(=O)(=O)c3ccccc32)c1)c1ccncc1 has an inhibition of -2.8%. With c1ccc(-n2ncc3c(N4CCCC4)ncnc32)cc1 the inhibition was 73.9% (active). For O=C(Nc1nnc(C2CC2)s1)c1ccccn1, the inhibition was 63.4% (active). For COc1ccc(-c2cn3ccsc3n2)cc1, the inhibition was 81.3% (active). In the case of O=C(Nc1cccnc1)c1cccc(S(=O)(=O)N2CCCC2)c1, the inhibition is reported as -1.1%. Compound Cc1ccc(C)c(CSc2nc(-c3ccco3)nc3c2c(=O)n(C)c(=O)n3C)c1 has an inhibition of 0.1%. Compound C/C(=N\Nc1ncc(Cl)cc1Cl)c1ccc(S(=O)(=O)NCc2ccco2)cc1 has an inhibition of 2%. Work on O=C(CSc1ccc2nnc(-c3ccccc3)n2n1)N1CCCc2ccccc21 yielded an inhibition of 4.5%. CN1C(=O)/C(=C\c2cc(Br)cs2)c2ccccc21 showed an inhibition of 32.4%. In the case of COc1ccc(/C=C/CN2CCCC(C(=O)c3cc(F)ccc3F)C2)cc1 (stereo not given), the inhibition is reported as -1.7%. Work on COc1cc(COCC(O)CN2CCN(Cc3ccc4c(c3)OCO4)CC2)cc(OC)c1OC (stereo not given) yielded an inhibition of -5%. COc1cccc2sc(NNC(=O)c3nc4ccccc4s3)nc12 was tested, and the inhibition was -1.8%. In the case of CCCCOC(=O)c1[nH]c(C)c(C(=O)OC)c1C, the inhibition is reported as 15.4%. With CCC(C)(C)C1CCC(=NNC(=O)c2ccc(Br)o2)CC1 (stereo not given) the inhibition was -7.3%. With Cc1[nH]n(-c2ccccc2)c(=O)c1/C=N/NC(=O)c1ccoc1C the inhibition was 20.6%. For CCOC(=O)c1c(C)[nH]c(C2=NNC(=NC(C)COC)SC2)c1C (stereo not given), the inhibition was 56.5% (active). Work on Cc1ccc(S(=O)(=O)/N=C(/Nc2ccccn2)c2ccc(Cl)cc2)cc1 yielded an inhibition of -1.5%. Compound Cn1c(N)cc(-c2ccc(F)cc2)c(C#N)c1=O has an inhibition of -3.4%. Work on CCCn1c(=O)c(-c2ccccc2)c(O)c2ccccc21 yielded an inhibition of 0.1%. Compound O=C(CSc1nc(O)c(Cc2ccccc2)c(=O)[nH]1)Nc1nc2c(s1)CCCC2 has an inhibition of -3%. For O=C(c1cccc(F)c1)N1CCN(c2ccc([N+](=O)[O-])c3cccnc23)CC1, the inhibition was -7.7%. Work on Cc1cccc(-n2ncc3c(N4CCc5ccccc54)ncnc32)c1 yielded an inhibition of 17.1%. For COc1ccc(NC(=O)Nc2cccc3cccnc23)cc1, the inhibition was 65.4% (active). Work on CCOc1ccc(/C=N/Nc2nncc(-c3ccccc3)n2)cc1OC yielded an inhibition of 9.9%. Work on O=C(Cc1ccc(Cl)cc1)NCc1nc(-c2ccccc2)no1 yielded an inhibition of -3.2%. COc1ccc(OCc2cccc(C(=O)N3CCCC3)c2)cc1 was tested, and the inhibition was 52.1% (active). With Cn1c(=O)c(C(=O)Nc2ncccn2)c(O)c2ccccc21 the inhibition was 70.3% (active). In the case of Cc1cccc(N=C2NN=C(c3c[nH]c4ccccc34)CS2)c1, the inhibition is reported as -4.7%.
